The results in this text go back to PubChem BioAssay AID1458 (National Center for Advancing Translational Sciences (NCATS), 2008).

Each structure is given as a SMILES string. About 5,900 (2.8%) of roughly 210,000 compounds were called active. Entries that show only a call come without a potency. Inconclusive results (about 5%) are left out. The sample as a whole holds a higher share of actives than the screen did. Unmarked numbers belong to inactive results. Calls come from the whole dose curve; as a rule, active = well fitted activation curve with a large enough effect; inconclusive = small, poorly fitted or top-dose-only effect; inactive = no such curve, though single readings can be large or run the other way.
Potency is the fitted concentration of half-maximal effect.

A short description of the assay: qHTS Assay for Enhancers of SMN2 Splice Variant Expression. Note: nearly all actives have a fitted effect of over 55% in size. The settings on record: HEK293 SMN2-luciferase splicing reporter, luminescence, 30-36 h; series mostly up to 46.1 µM. The procedure, abridged:
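HEK293 cells carry an SMN2 minigene-luciferase reporter in which exon 7 inclusion puts luciferase in frame. Cells were seeded at 2000 cells/well, attached for 10-12 hours, then exposed to compounds for 30-36 hours at 37C before ONE-Glo luminescence.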
A general note: Quantitative high-throughput screening tests each substance at several concentrations.
As to `CCOC(=O)N1CCC(NC(=O)c2ccc3nc(N4CCOCC4)sc3c2)CC1`, the Potency entry is “inactive”.

Regarding `Cc1ccc(-c2nc3ccccc3[nH]2)cc1NC(=O)c1sc2ccccc2c1Cl`, the Potency result is “inactive”.

On to `CC(C)c1ccc(NC(=O)CN(C)S(=O)(=O)c2ccc3c(c2)c(=O)n(C)c(=O)n3C)cc1`, for which the Potency result is “inactive”.

With `O=C(Nc1cccnc1)c1ccc2c(c1)OCO2`, the Potency entry was “inactive”.

`COc1ccc(C(=O)Nc2nc(-c3ccc(S(=O)(=O)N4CCOCC4)cc3)cs2)cc1`: the Potency entry was “inactive”.

Take `Cc1nn(CC(=O)N2CCN(c3cccc(C(F)(F)F)c3)CC2)c(=O)c2cc3sccc3n12`: the Potency result was “inactive”.

As for `Cc1ccc(N2CC(c3nnc(Cc4ccccc4Cl)o3)CC2=O)cc1` (stereo unspecified), the Potency result was “inactive”.

With `COc1ccc(OCCCC(=O)NCCc2ccccc2)cc1`, the Potency result is “inactive”.

As for `COc1ccc(S(=O)(=O)NCCSc2nnnn2-c2ccccc2)cc1`, the Potency entry was “inactive”.

Regarding `CCOC(=O)c1c(NC(=O)c2ccc(N3CCOCC3)c([N+](=O)[O-])c2)sc(C)c1C`, the Potency result is “inactive”.

Consider `O=C1CCN(C(=S)NCCc2ccccc2)CC1`, for which the Potency result is “inactive”.

In the case of `CCN(CC)S(=O)(=O)c1ccc(C(=O)N=c2sc3cccc(OC)c3n2C)cc1`, the Potency entry is “inactive”.

As for `Cc1ccc(CNC(=O)CCNS(=O)(=O)c2ccc3c(c2)oc(=O)n3C)cc1`, the Potency entry was “inactive”.

Take `O=C(NC1CC1)c1ccc(-c2ccccc2)cc1`: the Potency is 11.2 µM (active).

With `COC(=O)c1c(NC(=O)c2ccc(Cl)c(Cl)c2)sc2c1CCCC2`, the Potency result was “inactive”.

As to `COc1ccc(-c2nc3ccccc3o2)cc1NC(=O)c1cc([N+](=O)[O-])ccc1N1CCOCC1`, the Potency result was “inactive”.

Turning to `Cc1c(N=Nc2ccc(N(C)C)cc2)c(=O)n(-c2ccccc2)n1C`, the Potency was 10 µM (active).

`Cc1cc(Nc2ccccc2)n(C(=O)c2ccc(N)cc2)n1`: the Potency was 11.2 µM (active).

Take `O=C(NCc1cccs1)c1ccc2c(c1)ncn2C1CCCC1`: the Potency result was “inactive”.

Consider `CC(C)Cn1c(-c2ccc(S(=O)(=O)N3CCOCC3)cc2)csc1=Nc1cc(Cl)ccc1Cl`, for which the Potency result was “inactive”.

Take `COc1cc(/C=C2/C(=O)ON=C2C)ccc1OCc1ccccc1F`: the Potency result was “inactive”.

With `O=C(CSc1cccc[n+]1[O-])c1ccc(Cl)cc1`, the Potency result is “inactive”.

Regarding `CCOC(=O)c1ccc(NC(=O)CCn2c(=O)oc3ccccc32)cc1`, the Potency entry is “inactive”.

As to `COc1ccccc1C(=O)NCCn1cc(SCc2ccccc2Cl)c2ccccc21`, the Potency result was “inactive”.

With `Cc1ccc(S(=O)(=O)Nc2nc(C)cc(N/N=C/c3ccc(O)cc3)n2)cc1`, the Potency result is “inactive”.

On to `CCc1nnc(NC(=O)c2c(O)c3c([nH]c2=O)CCCC3)s1`, for which the Potency is 14.1 µM (active).

As to `CN(Cc1ccccc1)C(=O)c1cn(C)c2ccc(S(=O)(=O)N3CCCCC3)cc2c1=O`, the Potency result was “inactive”.

With `CCOC(=O)c1ccc(NC(=O)CC2C(=O)N(c3ccccc3)C(=O)N2Cc2cccs2)cc1` (stereo unspecified), the Potency entry was “inactive”.

Consider `COc1ccc(Cl)cc1NC(=O)Cn1c(=O)c2ccccc2n2nncc12`, for which the Potency entry is “inactive”.

In the case of `Nc1nnc(SCC(=O)Nc2ccc3nc(SCC(=O)Nc4ccccc4)sc3c2)s1`, the Potency entry was “inactive”.

Take `Cc1occc1C(=O)Nc1nnc(-c2ccncc2)s1`: the Potency result is “inactive”.

In the case of `COc1ccccc1N=Cc1c(O)c2ccccc2oc1=O`, the Potency entry is “inactive”.

As for `Cc1cc(-c2csc(N)n2)c(C)n1-c1ccccc1`, the Potency is 12.6 µM (active).

As to `COc1ccc(OCC(=O)Nc2nnc(-c3ccco3)s2)cc1`, the Potency entry is “inactive”.

For `COc1ccc(/C=C/C(=O)Nc2cccnc2)cc1OC`, the Potency result is “inactive”.

As for `COc1ccc(NC(=O)C(=O)NCc2ccco2)cc1`, the Potency entry was “inactive”.

As for `CCOc1ccc2nc(N3CCCC(C(=O)Nc4cc(C)ccc4C)C3)sc2c1` (stereo unspecified), the Potency is 14.1 µM (active).

As for `COc1ccccc1-c1nnc(SCC(=O)Nc2cc(C)on2)o1`, the Potency result was “inactive”.

`Cc1ccc(C(=O)Cn2cccn2)cc1`: the Potency result is “inactive”.

With `O=C(Nc1ccc(Cl)cn1)c1cnn2cccnc12`, the Potency is 11.2 µM (active).

Regarding `CCCn1c(NCc2ccc(N(CC)CC)cc2)nc2ccccc21`, the Potency result was “inactive”.

Turning to `Cc1ccc(-c2nnc(-c3ccc(NC(=O)c4cccs4)cc3)o2)cc1`, the Potency entry was “inactive”.

With `Cc1ccc2nc(-c3ccc(NC(=O)CN(C)S(=O)(=O)c4ccccc4)cc3)sc2c1`, the Potency was 1 µM (active).

As to `CC(C)[C@@H]1NC(=O)[C@H](Cc2ccccc2)NC(=O)[C@@H](CC(=O)O)NC(=O)CNC(=O)[C@H](CCCNC(=N)N)NC1=O`, the Potency result is “inactive”.

As for `COc1ccccc1CNC(=O)CCCn1c(=O)c2ccccc2n(CC(=O)Nc2ccc(C)cc2Cl)c1=O`, the Potency entry was “inactive”.

As to `O=C(NC1=NCCS1)[C@H](Cc1ccccc1)N1C(=O)c2ccccc2C1=O`, the Potency result was “inactive”.

As for `Cc1oc2ccc(O)c(CN3CCCCC3)c2c1C(=O)Nc1cccc(C(F)(F)F)c1`, the Potency result was “inactive”.

With `Cc1ccc(C)c(Nc2nnc(-c3ccc(C)c(S(=O)(=O)N4CCCCC4)c3)c3ccccc23)c1`, the Potency result is “inactive”.

Turning to `COc1ccc(-n2c(SC)nc3sc4c(c3c2=O)CCN(C(C)=O)C4)cc1`, the Potency result was “inactive”.

Regarding `COc1ccc(S(=O)(=O)N(C)C)cc1NC(=O)CSc1ncccn1`, the Potency entry is “inactive”.

`C=CCN(c1ccc(C(=O)Nc2cc(C)cc(C)c2)cc1)S(C)(=O)=O`: the Potency entry is “inactive”.

`CCCc1nc2c(c(=O)c3ccccc3n2C)c(=O)n1C1CCCCCC1`: the Potency result is “inactive”.

Turning to `COc1ccc(CCNCc2c(C(=O)O)c(C)n(Cc3cccc(C)c3)c2C)cc1OC`, the Potency entry was “inactive”.

Consider `CC(=O)c1sc(N2C(=O)c3oc4ccccc4c(=O)c3C2c2ccc(C)cc2)nc1C` (stereo unspecified), for which the Potency result was “inactive”.

In the case of `O=C(Nc1cccc(Cl)c1N1CCOCC1)c1ccc2c(c1)OCCO2`, the Potency result is “inactive”.

On to `CC(C)Sc1oc(-c2cccs2)nc1S(=O)(=O)c1ccc(Cl)cc1`, for which the Potency result is “inactive”.

Regarding `O=C(Nc1ccc(OC(F)(F)F)cc1)C1CCCN(S(=O)(=O)c2ccc(Br)s2)C1` (stereo unspecified), the Potency entry was “inactive”.

For the compound `CCOC(=O)CSc1nnc(-c2ccncc2)o1`, the Potency result is “inactive”.

Turning to `COc1ccccc1N1CCN(C(=O)c2cc(-c3ccc(Cl)c(Cl)c3)on2)CC1`, the Potency entry is “inactive”.

Consider `S=C(NCCc1ccccc1)N1CCCCC1`, for which the Potency is 11.2 µM (active).

For the compound `Cc1cc2nn(-c3ccc(Cl)cc3)nc2cc1NC(=O)C(C)C`, the Potency result is “inactive”.

`Cc1nn(C)cc1CNC(=O)Nc1ccc(Cl)cc1`: the Potency was 15.8 µM (active).

With `O=C(O)Cc1ccc(NC(=O)c2cccs2)cc1`, the Potency result was “inactive”.

Take `CCOC(=O)CSc1nnc(NC(=O)c2cccc(S(=O)(=O)N3CCCCC3)c2)s1`: the Potency entry is “inactive”.

On to `CCNS(=O)(=O)c1ccc(NC(=O)CSc2nc(-c3ccco3)cc(C(F)(F)F)n2)cc1`, for which the Potency entry is “inactive”.

With `OCCNc1nc2ccccc2[nH]1`, the Potency entry was “inactive”.

Regarding `Cc1ccccc1C(=O)Nc1sc2c(c1C(=O)N1CCC(C)CC1)CCCC2`, the Potency result was “inactive”.

With `COc1ccc2[nH]cc(CCNc3ncnc4ccc(-c5ccccc5CN(C)C)cc34)c2c1`, the Potency result was “inactive”.

Take `COc1ccc(CNC(=O)Cn2nnc(-c3ccc(S(C)(=O)=O)cc3)n2)cc1`: the Potency result was “inactive”.

As for `Cc1csc(SCC(=O)Nc2sccc2C#N)n1`, the Potency is 12.6 µM (active).

In the case of `COc1cc(CCC(=O)OCC(=O)Nc2cccc(S(N)(=O)=O)c2)cc(OC)c1OC`, the Potency entry is “inactive”.

Consider `Cc1c(C(=O)NCc2ccccc2Br)oc2ccc3c(c12)C(=O)CC(C)(C)O3`, for which the Potency entry was “inactive”.

Take `COc1cc(/C=N/O)ccc1OCc1ccc([N+](=O)[O-])cc1`: the Potency was 14.1 µM (active).

`CCOc1ccc(OCC)c(NC(=O)c2c(C)nn(-c3ccccc3)c2-n2cccc2)c1`: the Potency entry was “inactive”.

For the compound `COc1ccc(Br)cc1C(=O)NC(=S)Nc1cc(-c2nc3ccccc3[nH]2)ccc1C`, the activity change, positive = activation is -3.02% [at 1.84 µM].

For the compound `CC(=O)Nc1ccc(NC(=O)C(C)OC(=O)c2ccccc2C(=O)c2ccc(Cl)c([N+](=O)[O-])c2)cc1` (stereo unspecified), the Potency is 25.1 µM (active).

On to `CCN(CCCNC(=O)c1cc(Nc2ccc(OC)cc2)nc2ccccc12)c1cccc(C)c1`, for which the Potency result is “inactive”.

For `CCOC(=O)c1ccc(-c2ccc(C(=O)Nc3cccnc3)o2)cc1`, the Potency is 6.31 µM (active).

Consider `CCc1ccc2oc(-c3ccc(C)c(NC(=O)/C=C/c4ccco4)c3)nc2c1`, for which the Potency entry is “inactive”.

As for `C#CC(C)(CC)NC(=O)Cn1nnc(-c2ccc(OCc3c(F)cccc3Cl)cc2)n1` (stereo unspecified), the Potency result is “inactive”.

With `COc1ccc(C(=O)NCc2cn3ccccc3n2)cc1`, the Potency entry was “inactive”.

As for `Cc1ccccc1NC(=O)Cn1c(=O)n(CCCCC(=O)NCc2ccccc2Cl)c(=O)c2ccccc21`, the Potency entry was “inactive”.

Take `COc1cccc2sc(N(CCCN(C)C)C(=O)C(c3ccccc3)c3ccccc3)nc12`: the Potency entry was “inactive”.

`Cn1c(NC(=O)c2ccc3c(c2)OCO3)cc(=O)n(C)c1=O`: the Potency result was “inactive”.

Consider `Cc1cc2c(=O)n(C)c(SCC(=O)c3cc4ccccc4o3)nc2s1`, for which the Potency entry was “inactive”.

As to `COc1cccc(C(=O)Nc2ccc(N3CCCC3)cc2)c1`, the Potency was 8.91 µM (active).

As for `O=C(NCc1ccccn1)c1c(O)c2c([nH]c1=O)CCCC2`, the Potency result was “inactive”.

For the compound `Cc1cccc(C)c1OC(=O)CSc1nnc(-c2ccccc2)o1`, the Potency entry is “inactive”.

As to `COc1ccccc1CNC(=O)CCn1c(=O)c2ccccc2n(CC(=O)Nc2cccc(Cl)c2)c1=O`, the Potency result is “inactive”.

Regarding `COc1cccc(OCC(=O)NNC(=O)c2cnccn2)c1`, the Potency result is “inactive”.

Consider `CCc1ccc(NC(=O)c2sc3nc4c(cc3c2N)CN(CC)CC4)cc1`, for which the Potency result was “inactive”.

Turning to `S=C(NCc1ccco1)Nc1ccc2c(c1)OCCO2`, the Potency was 15.8 µM (active).

Turning to `CCOC(=O)c1sc2nc(SC)nc(-c3ccccc3)c2c1N`, the Potency entry was “inactive”.

As to `COc1ccc(OC)c(N=Cc2c(O)[nH]c3ccccc23)c1`, the Potency result is “inactive”.

For the compound `c1ccc(CN=C2Nc3ccccc3CS2)nc1`, the Potency is 12.6 µM (active).

Turning to `Cc1cccc(NC(=O)/C=C/c2ccc3c(c2)OCO3)n1`, the Potency was 2.24 µM (active).

For the compound `CC1CCCN(c2ccc(C(=O)NCCc3ccccc3)cn2)C1` (stereo unspecified), the Potency is 11.2 µM (active).

As for `CCOCCCNC(=O)c1c(NC(=O)Cc2coc3ccc(C)cc23)sc2c1CCC2`, the Potency entry is “inactive”.

For `COc1c2c(cc3occ(-c4ccc5c(c4)OCO5)c(=O)c13)OC(C)(C)C=C2`, the Potency was 6.31 µM (active).

As for `CC(C)(C)c1cnnn1-c1ccc([N+](=O)[O-])cc1`, the Potency result was “inactive”.

As for `Cc1cc(NC(=O)C2CCC(CNS(=O)(=O)c3ccc(Br)s3)CC2)ccc1Br` (stereo unspecified), the Potency result is “inactive”.
